Screening data: PubChem BioAssay, National Center for Advancing Translational Sciences (NCATS)
Vif-APOBEC3G blk: inhibitors of Vif-APOBEC3G interaction. HeLa A3G-eYFP + Vif (tagged APOBEC3G with the HIV-1 protein that degrades it), YFP fluorescence, overnight. Q9HC16. AID 602310. Potency, µM (doses to about 46.1 µM), for inactives: at the highest dose activity, negative = active, hits mostly inhibitors. hit rate 0.076% among 410,000; note: % is set by controls: 0 for no effect and ±100 for the full control effect; nearly all actives have a fitted effect of over 60% in size
Target sequence (Q9HC16 whole entry, looked up): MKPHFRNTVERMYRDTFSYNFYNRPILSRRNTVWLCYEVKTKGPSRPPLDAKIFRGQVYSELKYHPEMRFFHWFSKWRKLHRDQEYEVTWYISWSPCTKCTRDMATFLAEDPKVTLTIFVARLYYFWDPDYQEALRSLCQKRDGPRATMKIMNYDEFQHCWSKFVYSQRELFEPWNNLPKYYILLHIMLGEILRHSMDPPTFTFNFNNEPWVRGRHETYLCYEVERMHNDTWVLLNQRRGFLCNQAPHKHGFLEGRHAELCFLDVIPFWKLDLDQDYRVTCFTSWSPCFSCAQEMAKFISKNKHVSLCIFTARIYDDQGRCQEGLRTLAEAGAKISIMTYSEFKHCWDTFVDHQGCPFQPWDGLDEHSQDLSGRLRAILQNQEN
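Read-out is eYFP fluorescence (Ex 488/Em 500-530) from Vif-expressing HeLa A3G-eYFP cells; more signal means A3G escaped Vif-mediated degradation. Cells plated overnight, compound pinned in, incubated overnight at 37 deg C.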
PINK1 modulator: PINK1 expression modulation; PINK1 immunofluorescence, high-content cytometry, 24 h; Potency, µM (top dose mostly 76.6 µM), without a hit: at the top dose activation (PINK1 increase), hits mostly activators; hit rate 0.2% among 410,000; AID 624263; active = well fitted activation curve with a large enough effect; inconclusive = small, poorly fitted or top-dose-only effect; cell line not stated here; note: % of control where 0% means no effect; nearly all actives have a fitted effect of over 65% in size
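Cells are seeded, rested 12 hours, then given compound at five concentrations or DMSO for 24 hours. After fixation, blocking and antibody staining, PINK1 amount and mitochondrial localization are scored; CCCP serves as control.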
FUS yeast rescue: FUS proteinopathy suppression in yeast; hit rate 0.24% among 390,000; AID 1347120; Potency, µM (doses to about 76.6 µM), hits mostly activators; S. cerevisiae FUS-expressing, growth rescue, OD600, 24 h;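 note: plate controls were DMSO vehicle for no effect and reference control for full effect; nearly all actives have a fitted effect of over 55% in size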
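Cultures pregrown in 2.5% raffinose medium are shifted to minimal medium containing 2% galactose to express toxic FUS. Compounds are tested at several concentrations. After 24hr at 30C, growth is quantified at 600 nm absorbance.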
GRP78 ERSR act: ER stress response induction in glioma. U87-MG GRP78 promoter luciferase reporter, 16 h. Potency, µM, for the others: at the top dose activation, usual class: activators. hit rate 0.02% among 420,000. AID 602332; note: series mostly up to about 76 µM; % of control where 0% means no effect; nearly all actives have a fitted effect of over 35% in size
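Stably transfected U87-MG human glioma cells carrying a GRP78-based luminescent sensor were seeded at 1000 cells/well, pin-dosed with compounds and incubated 16 h. Luciferase reagent was then added, and end-point luminescence was read after 10 min at room temperature.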
Vif-APOBEC3F blk: blocks the Vif interaction with APOBEC3F. HeLa A3F-eYFP + Vif (tagged APOBEC3F with the HIV-1 protein that degrades it), YFP fluorescence increase. Potency, µM (titrated, usually from 46.1 µM), for inactives: top-dose activity, negative = active. hit rate 0.2% among 390,000. AID 602313; note: % of control where 0% means no effect; nearly all actives have a fitted effect of over 65% in size
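Fluorescence increase (Ex 488/Em 500-530) after overnight compound treatment at 37 deg C flags inhibition of Vif-driven A3F-eYFP loss in stable HeLa A3F-eYFP/Vif cells seeded overnight beforehand.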
Abeta rescue: restores growth of yeast expressing A-beta42 peptide; yeast expressing A-beta42, growth rescue, OD600, 48 h; response scale: 0% DMSO, 100% iron-clioquinol control; Potency, µM (highest dose often 46.1 µM), most hits filed as activators; hit rate 0.063% among 410,000; AID 1347071; note: nearly all actives have a fitted effect of over 55% in size
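Yeast growth medium received pinned compounds, then yeast cells expressing toxic A-beta were added; plates incubated at 30 C for 48 hr. Growth read as absorbance at 600 nm, normalized to DMSO and equimolar FeCl3 plus clioquinol controls.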
The depositor's hits bear a star; i = inactive; ? = inconclusive; · = no result given; [ ] = remark or other dose. A selection: hits, their analogues and other compounds. The true share with any hit is near 0.69%. Unless noted, calls come from the whole dose curve; as a rule, active = well fitted curve in the direction sought with a large enough effect; inconclusive = small, poorly fitted or top-dose-only effect, or another doubt; inactive = no such curve, though single readings can be large; an effect the other way counts as inactive or inconclusive. Potency is the fitted concentration of half-maximal effect.

SMILES	Vif-APOBEC3G blk	PINK1 modulator	FUS yeast rescue	GRP78 ERSR act	Vif-APOBEC3F blk	Abeta rescue
Cc1cc(C(=O)NNC(=S)NC(=O)/C=C/c2ccccc2Cl)n[nH]1	-7%	2%[38.3 µM]	13µM*	8%	-5%	i
CCC(C)Sc1cc(-c2nc3ccccn3c2NC2CCCCC2)ccc1OC (stereo not given)	-24%	1%	?	-5%	?	i
Cc1cc(/C=C/c2nc3ccccc3s2)ccc1N(C)C	4%	1%	·	-1%	·	·
CCCCn1c(N)c(N(CCOC)C(=O)c2oc3ccc(Br)cc3c2C)c(=O)[nH]c1=O	-4%	3%	16µM*	-4%	-1%	i
CN(C)c1ccc2c(-c3ccccc3)c3ccc(=[N+](C)C)cc-3oc2c1	·	·	·	-6%	·	·
N#Cc1cc(C(=O)c2cc(Br)ccc2O)cn(C2CCCCC2)c1=O	-1%	22µM*	i	-3%	-1%	i
COc1cc(/C=N\Nc2ccc([N+](=O)[O-])cc2)ccc1OCC(=O)Nc1ccc(C)c(C)c1	-1%	12%	i	-1%	10µM*	i
COc1ccccc1N1CCN(c2nc(CNC(=O)c3cc(C)oc3C)nc3ccccc23)CC1	·	2%	·	1%	·	·
Cc1ccc(C(=O)Nc2ncc([N+](=O)[O-])s2)cc1	0%	35µM*	i	-15%	-5%	i
Cc1ccccc1NC(=O)/C=C/c1cccs1	-1%	0%	i	4%	3%	i
O=C(O)c1cc(O)ccc1N=Nc1ccccc1	?	8%	i	28µM*	1%	i
Cc1ccc(NC(=O)c2cc(C(=O)c3cc(Cl)ccc3O)cn(-c3ccc(C)cc3)c2=O)cc1	-4%	35µM*	·	0%	0%	i
Cc1ccc(N/C(N)=N/c2nc(C)cc(C)n2)cc1	2%	24%	i	-6%	8%	i
COc1ccc(-c2nc3ccccc3[nH]2)cc1	-4%	0%[38.3 µM]	i	-8%	-9%	i
COC(=O)[C@]12C[C@H](CC(=O)NCCCCc3ccccc3)C(=O)N(Cc3ccc4c(c3)OCO4)C1=C[C@H](C(C)C)O[C@@H]2C1CC1	·	·	8.9µM*	·	·	·
O=C(NC1CCCCC1)c1sc(=S)n2c1[nH]c(=O)c1ccccc12	1%	25µM*	i	-5%	4%	i
COc1cc(C(=O)OCC(=O)Nc2ccc(N3CCOCC3)cc2)ccc1OCC(C)C	7.9µM*	7%	i	-4%	?	i
N=c1c2c(ccn1Cc1ccccc1)Oc1ccc3ccccc3c1C2c1ccccc1 (stereo not given)	·	·	14µM*	·	·	·
CCc1nc(CN2CCOc3ccc(C(O)C4CCCCC4)cc3C2)c(C)[nH]1 (stereo not given)	·	2%	·	-4%	·	·
CN(CC(=O)Nc1ccc(Cl)c(Cl)c1)C1CCCCC1	-1%	40µM*	i	-1%	-8%	i
O=C(C1CCN(S(=O)(=O)c2cccc3cccnc23)CC1)N1CCN(c2ccccn2)CC1	0%	0%	i	-3%	8%	i
COc1ccc2nc(SCC(=O)N3CC(=O)Nc4ccccc43)c(C#N)cc2c1	10µM*	2%	i	-3%	22µM*	i
CCn1nc(C)cc1C(=O)NCC1CCC2(CCN(Cc3ccccc3F)CC2)O1 (stereo not given)	·	1%	·	-3%	·	·
Brc1cccc(CNCCSc2nnnn2-c2ccccc2)c1	-1%	0%	i	0%	1%	i
CC(C)(C)n1ncc2c(=O)n(Cc3ccc(C#N)c(F)c3)cnc21	0%	·	·	-1%	·	·
SMILES	Vif-APOBEC3G blk	PINK1 modulator	FUS yeast rescue	GRP78 ERSR act	Vif-APOBEC3F blk	Abeta rescue
CCn1c(C)nc2cc(NS(=O)(=O)c3ccccc3)cc(C(=O)N3C[C@@H](C)O[C@@H](C)C3)c21	·	0%	·	0%	·	·
Cc1ccc2c(c1C)NC(=O)CC(c1ccccc1O)=N2	-4%	1%	i	-4%	11µM*	i
CCOC(=O)c1sc(=S)n(C)c1NC(=O)c1cccc(Br)c1	0%	40µM*	i	-7%	-12%	i
Fc1ccccc1Nc1nc2ccccc2n2nnnc12	-27%	11%	i	3%	25µM*	i
CCOc1ccc2nc(N3C(=O)/C(=C/c4ccc(Cl)cc4)NC3=S)sc2c1	-3%	?	i	0%	5µM*	i
COC(=O)c1ccccc1-c1cc(C)cc2c1OC(CNC(=O)c1occc1C)C2 (stereo not given)	·	0%	·	4%	·	·
CCOC(=O)c1c(C)c(C(=O)Nc2ccc(N(C)C)cc2)c(C)n1CC	-29%	11µM*	?	4%	2%	i
COc1ccccc1NC(=O)Nc1nc(CC(=O)N2CCN(c3ccccc3F)CC2)cs1	4%	-1%	28µM*	0%	?	i
COC(=O)c1ccc(-c2cccc3c2OC(CNC(=O)c2ccc4c(c2)OCCO4)C3)nc1 (stereo not given)	·	0%	·	-3%	·	·
COC(=O)[C@]12C[C@H](CC(=O)NCc3ccc(OC)c(OC)c3)C(=O)N(CCC3=CCCCC3)C1=C[C@H](C1CCCC1)O[C@@H]2C	·	·	14µM*	·	·	·
CCOc1ccc(OCCn2c(=S)[nH]c3ccccc32)cc1	-4%	4%	?	5%	-17%	?
COc1cc(=O)n2c(c1C(=O)NC(C)c1ccco1)CCN(Cc1ccnc3ccccc13)CC2 (stereo not given)	·	0%	·	0%	·	·
Cc1cnc(-n2ncc(C(=O)NCc3cccnc3)c2C)nc1-c1ccc(F)cc1	·	1%	·	-6%	·	·
Cc1cccc(C(=O)NCC2Cc3cc(F)cc(-c4cnccn4)c3O2)n1 (stereo not given)	·	0%	·	1%	·	·
COc1cccc(-c2ccc(O)c(CNCc3cccc4ccccc34)c2)n1	·	1%	·	-4%	·	·
COC(=O)[C@]12C[C@H](CC(=O)NCc3cccc4ccccc34)C(=O)N(Cc3cccc4ccccc34)C1=C[C@H](COCc1ccccc1)O[C@@H]2C	·	·	i	·	·	·
COc1ccc(-c2noc(CSc3nnc(Cc4ccccc4)n3-c3ccc(F)cc3)n2)cc1	0%	6%	14µM*	-5%	8%	i
COc1cc(=O)n2c(c1C(=O)N(C)Cc1nonc1C)CCN(Cc1ccc(F)cc1)CC2	·	0%	·	-2%	·	·
Cc1cc(C(=O)NCc2nc(-c3cccc(NC(=O)c4ccccc4)c3)oc2C)nc(C)n1	·	0%	·	-2%	·	·
COc1cccc(NC(=O)CN(C)C(=O)/C=C/c2cn(-c3ccccc3)nc2-c2ccc(OC)c(OC)c2)c1	-7%	2%	40µM*	-7%	7%	i
O=C1C(C=Nc2ccccc2O)=C(O)c2ccccc21	-10%	?	i	3%	-4%	i
Fc1ccc(N2CCN(Cc3ccc4c(c3)CN(Cc3cccn3-c3cccnc3)CCO4)CC2)cc1	·	0%	·	-1%	·	·
